Shown are actives, neighbours in structure and some others; about 3.8% of the full set was active somewhere.
Gli-Sufu antag – antagonists of Gli-Sufu signaling; Sufu-KO-LIGHT fibroblasts, Gli luciferase reporter luminescence; inhibition, % at 5 µM; hit rate 0.74% among 340,000; AID 588413;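 active = inhibition above about 55%, limit read from the data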
Mdm2-MdmX inh – human Mdm2/MdmX binding inhibition. O15151+Q00987. SaOS-2 split-luciferase Mdm2/MdmX complementation, luminescence. inhibition, % at 8 µM. hit rate 3% among 330,000. AID 485346;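 active = inhibition of at least 50% at 8 µM in the primary screen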
Target sequence (O15151 whole entry, looked up): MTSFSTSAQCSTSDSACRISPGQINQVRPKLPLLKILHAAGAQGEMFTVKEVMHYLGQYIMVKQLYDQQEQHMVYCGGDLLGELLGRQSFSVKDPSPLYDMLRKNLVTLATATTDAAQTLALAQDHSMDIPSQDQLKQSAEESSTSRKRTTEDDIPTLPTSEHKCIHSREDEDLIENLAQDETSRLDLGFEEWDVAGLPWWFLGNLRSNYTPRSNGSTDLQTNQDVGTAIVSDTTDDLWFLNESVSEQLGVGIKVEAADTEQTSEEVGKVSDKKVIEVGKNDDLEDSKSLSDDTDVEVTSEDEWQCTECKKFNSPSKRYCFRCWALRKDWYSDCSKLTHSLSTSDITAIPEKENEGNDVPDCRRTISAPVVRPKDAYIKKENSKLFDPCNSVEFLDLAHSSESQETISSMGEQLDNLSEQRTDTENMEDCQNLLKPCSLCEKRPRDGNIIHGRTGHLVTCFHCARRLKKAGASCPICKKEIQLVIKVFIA
Target sequence (Q00987 whole entry, looked up): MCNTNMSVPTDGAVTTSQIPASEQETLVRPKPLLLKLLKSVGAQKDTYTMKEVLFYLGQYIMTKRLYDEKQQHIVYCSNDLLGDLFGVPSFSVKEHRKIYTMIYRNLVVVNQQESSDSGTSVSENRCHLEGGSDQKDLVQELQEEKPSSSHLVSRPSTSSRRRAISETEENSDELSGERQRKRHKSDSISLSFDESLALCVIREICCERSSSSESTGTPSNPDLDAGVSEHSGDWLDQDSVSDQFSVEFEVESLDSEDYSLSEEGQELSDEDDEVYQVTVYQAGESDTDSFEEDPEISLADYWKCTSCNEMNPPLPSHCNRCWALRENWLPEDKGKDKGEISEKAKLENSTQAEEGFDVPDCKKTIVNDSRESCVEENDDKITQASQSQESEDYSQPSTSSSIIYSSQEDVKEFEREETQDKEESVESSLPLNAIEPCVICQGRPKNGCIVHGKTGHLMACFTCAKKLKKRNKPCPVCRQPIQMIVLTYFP
Jurkat NFkB inh – lowers PMA/ionomycin-induced NF-kB signal in Jurkat cells; inhibition, % at 4 µM; hit rate 0.53% among 330,000; AID 435003; PMA/ionomycin-induced NF-kB luciferase reporter, luminescence; in the data active = inhibition above about 50%
Shn3 inh set2 – Schnurri-3 reporter inhibition in Clone20 osteoblasts. Clone20 osteoblast Shn3 3'UTR firefly luciferase, 24 h. inhibition, % at 12.5 µM. hit rate 0.52% among 360,000. AID 588674;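 active = mean inhibition of at least 75% with every replicate also reaching 75%; inconclusive = mean inhibition at least 75% but some replicate below; inactive = mean inhibition below 75%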
697 NFkB inh – inhibitors of the PMA/ionomycin-induced NF-kB reporter in 697 B cells. 697 B-cell NF-kB luciferase reporter, 16 h. inhibition, % at 4 µM. hit rate 0.33% among 330,000. AID 435022; in the data active = inhibition above about 35%
Mdm2-MdmX conf – human Mdm2/MdmX binding inhibition, confirmed | luminescent assay | hit rate 55% among 10,000 | AID 489028 | inhibition, % at 8 µM | shares compounds with Mdm2-MdmX inh; in the data active = inhibition above about 40%
FLuc counter – counter-screen for Mdm2/MdmX inhibitors: full-length luciferase | shares compounds with Mdm2-MdmX inh | SaOS-2 full-length luciferase counterscreen, luminescence | inhibition, % at 8 µM | hit rate 77% among 6,200 | AID 504607;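 active = mean inhibition at 8 µM reaching about 37%, which flags the compound as non-specific, limit read from the data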;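 also: p53-null SaOS-2 cells with luciferase driven by a doxycycline-inducible promoter; compound on cells about two nights before reading with doxycycline added after day one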
Each line names hits and unclear results; the compound was inactive in the other large screens (follow-up assays come after a bar, where shown).

CC1CCc2c(sc(NC(=O)CCc3nc4ccccc4c(=O)[nH]3)c2C#N)C1 (stereo not given)	Mdm2-MdmX inh 72.5 | Mdm2-MdmX conf 71.2 | FLuc counter 59.8
COc1ccc(CCC(=O)OC(C)C(=O)c2ccc(C)cc2)cc1 (stereo not given)	Mdm2-MdmX inh 67 | Mdm2-MdmX conf inactive
O=c1cc(C(Cl)(Cl)Cl)oc2c1ccc1ccccc12	Gli-Sufu antag 65.4, Mdm2-MdmX inh 97.8 | Mdm2-MdmX conf 86.0 | FLuc counter 51.6
COc1ccc(-n2nc(C(=O)NCC(=O)Nc3cc(OC)c(OC)c(OC)c3)c3ccccc3c2=O)cc1	Mdm2-MdmX inh 51.5 | Mdm2-MdmX conf inactive
CCc1ccc(C(=O)COC(=O)C2=NN(c3ccccc3)C(=O)CC2)cc1	none
Cc1ccc(NC(=O)C2CCN(S(=O)(=O)c3ccc4c(c3)NC(=O)C(C)S4)CC2)cc1Cl (stereo not given)	Gli-Sufu antag 59.6, Mdm2-MdmX inh 61.1, Shn3 inh set2 89.4 | Mdm2-MdmX conf inactive
COC(=O)N1C(=O)[C@](Cc2ccccc2)(c2ccccc2)N1C(=O)OC	Mdm2-MdmX inh 55 | Mdm2-MdmX conf inactive
CCn1ncc(CN2CCC(C(=O)Nc3cccc(-c4cccc(F)c4)c3)CC2)c1C	none
CCC(C)NS(=O)(=O)c1ccc(NC(=O)C(Sc2ccccc2)c2ccccc2)cc1 (stereo not given)	Mdm2-MdmX inh 56 | Mdm2-MdmX conf 44 | FLuc counter 70
O=S1(=O)CCOCCCN1Cc1ccccc1	none
COc1cc(/C(C)=N/NC(=O)c2nnn(-c3nonc3N)c2-c2cccs2)ccc1O	Mdm2-MdmX inh 69 | Mdm2-MdmX conf inactive
Cc1nc([N+](=O)[O-])c(Br)n1Cc1ccc(Cl)c(Cl)c1	none (no result: Mdm2-MdmX inh, Jurkat NFkB inh, 697 NFkB inh)
O=C(CN1CCC(C(O)(c2ccccc2)c2ccccc2)CC1)Nc1cc(Cl)ccc1Cl	Mdm2-MdmX inh 53.8 | Mdm2-MdmX conf 45.5 | FLuc counter 86.3
COc1ccc(C(CC(=O)O)NC(=O)COc2cc(C)ccc2C)cc1OC (stereo not given)	none
Cc1ccc(NC(=O)CSc2nc3ccccc3c(=O)n2CCCN2CCCCC2)cc1C	Mdm2-MdmX inh 75 | Mdm2-MdmX conf 40 | FLuc counter 62
CN1CCc2c(sc(NC(=O)c3ccc([N+](=O)[O-])o3)c2C(N)=O)C1	Mdm2-MdmX inh 94 | Mdm2-MdmX conf 89 | FLuc counter 55
O=C(Nc1ccn(CCCNCc2ccc3c(c2)OCO3)c(=O)n1)OCc1ccccc1	none (no result: Mdm2-MdmX inh, Jurkat NFkB inh, 697 NFkB inh)
Cc1cc(-n2c(C)cc(C(=O)CCl)c2C)no1	Mdm2-MdmX inh 79 | Mdm2-MdmX conf 67 | FLuc counter 87
COCCNC(=O)c1c(N)n(-c2ccccc2)c2nc3ccccc3nc12	none
COc1ccccc1NCC(=O)N/N=C/c1c(O)ccc2ccccc12	Mdm2-MdmX inh 87 | Mdm2-MdmX conf 77 | FLuc counter inactive
S=c1[nH]nc(-c2cc(-c3ccccc3)n[nH]2)n1/N=C/C(Br)=C/c1ccccc1	Mdm2-MdmX inh 99.8 | Mdm2-MdmX conf 84.0 | FLuc counter inactive
COc1cc(NC(=O)c2ccc(Cl)cc2Cl)ccc1-c1cc2ccccc2oc1=O	Mdm2-MdmX inh 57 | Mdm2-MdmX conf inactive
O=S(=O)(NCc1ccccc1)c1ccc(-c2cnc(C3CC3)o2)cc1	none
COc1ccc(C(=O)C(C)OC(=O)COc2ccccc2)cc1 (stereo not given)	none
COc1ccc(S(=O)(=O)n2nc(-c3ccc(Cl)cc3)cc2N)cc1	Mdm2-MdmX inh 51 | Mdm2-MdmX conf 52 | FLuc counter 59
COc1ccc(NC(=O)COC(=O)C2CCN(S(=O)(=O)c3cccs3)CC2)cc1	none
CC(=C/c1ccccc1)/C=N/n1c(-c2ccncc2)n[nH]c1=S	Mdm2-MdmX inh 73.6 | Mdm2-MdmX conf 78.2 | FLuc counter 53.2
CC(CCCN(C)C)C(Cc1ccccc1)c1ccccc1 (stereo not given)	none
COc1cc(-c2cc(C(=O)N(C)Cc3ccccc3)c3ccccc3n2)cc(OC)c1OC	Mdm2-MdmX inh 62 | Mdm2-MdmX conf 46 | FLuc counter 76
CCOc1ccc(S(=O)(=O)N(CC)CC)cc1NC(=O)c1ccc(N2CCCC2=O)cc1	none
O=C(NCCOc1ccc(F)cc1)C1CCC(=O)N(CCc2ccccn2)C1 (stereo not given)	none
N#CC(c1ccccc1)c1ccc2c(C(F)(F)F)cc(C(F)(F)F)nc2n1 (stereo not given)	Mdm2-MdmX inh 68.0 | Mdm2-MdmX conf inactive
CCOC(=O)c1ccc(NC(=O)c2cc3c(C)nn(-c4ccccc4Cl)c3s2)s1	none
OC(CCN1CC2CCC(CC2)C1)(Cc1ccccc1)c1ccco1 (stereo not given)	none (no result: Mdm2-MdmX inh, Jurkat NFkB inh, 697 NFkB inh)
CCCOc1ccc(C(=O)Nc2ccc(CN3CCOCC3)cc2)cc1	none
C[C@H](CO)N1C[C@H](C)[C@@H](CN(C)S(=O)(=O)c2cccs2)Oc2ccc(NC(=O)Nc3ccc(C(F)(F)F)cc3)cc2C1=O	Mdm2-MdmX inh 68 | Mdm2-MdmX conf inactive
C[C@H](C[C@H](O)[C@H]1OC1(C)C)C1=C2C[C@H](O)C3[C@@]4(C)CCC(=O)C(C)(C)C4CC[C@]3(C)[C@@]2(C)CC1 (stereo not given in full)	none
CC(C)(C)OC(=O)[C@H](Cc1ccccc1)NC(=O)c1nc[nH]c1C(=O)N[C@@H](Cc1ccccc1)C(=O)OC(C)(C)C	Mdm2-MdmX inh 86 | Mdm2-MdmX conf inactive
CC1=NN(c2cccc(C(=O)O)c2)C(=O)/C1=C\C=C/c1ccccc1	Mdm2-MdmX inh 65 | Mdm2-MdmX conf inactive
Cc1ccc(S(=O)(=O)N2C[C@H]3C(=O)C[C@@H](c4ccccc4)N(S(=O)(=O)c4ccc(C)cc4)[C@H]3C[C@H]2c2ccc(Cl)cc2)cc1	none (no result: Gli-Sufu antag, Mdm2-MdmX inh, Jurkat NFkB inh, 697 NFkB inh)
CC1(c2ccc3c(c2)OCCO3)NC(=O)N(CC(=O)Nc2ccccc2SCC#N)C1=O (stereo not given)	none
Cc1cc2c(cc1S(=O)(=O)N1CCN(c3ccc(Cl)cc3)CC1)OCCN2C	Mdm2-MdmX inh 85.0 | Mdm2-MdmX conf inactive
CC(=O)/C(N=Nc1cc(C)ccc1O)=C(\C)O	none
COc1cccc(CNC(=O)CCC2CCCN(C(=O)c3ccc(OC)c(F)c3)C2)c1 (stereo not given)	none (no result: Shn3 inh set2)
COc1ccc(C=NNC(=O)c2cc(C)oc2C)cc1O	none
Fc1ccc(-n2cc(-c3ccccc3)[n+]3c2SCC3)cc1	none
COCCn1c(C)cc(C(=O)CSc2nnc3ccccn23)c1C	Mdm2-MdmX inh 54 | Mdm2-MdmX conf 62 | FLuc counter 113
